# According to PubChem BioAssay (EPA / NIEHS):
# “And” between values parts separate entries of the source, which are not always exact repeats. Identical values can stand only once. Some compounds were tested as several samples or in several runs, with calls that do not always agree. The source made the active and inactive calls. How the source made its calls: active means hit-call score of the fitted dose curve at least 0.9, where 1 is the maximum; inactive means score below 0.9.
# How the values were obtained:
# Conditions in all cases: mRNA level, 48 h; actives raise or lower the signal
# [1] = read-out: Glutamate-cysteine ligase regulatory (GCLM), GCLM (gene 2730); experiment: LTEA_HepaRG_GCLM: Life Technologies and Expression Analysis (LTEA) Assay for Glutamate-cysteine ligase regulatory (GCLM) using HepaRG (AID 2283500)
# Summary of the method: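 Endpoint is GCLM transcript level by qRT-PCR, normalized to three housekeeping genes, after 48 h chemical exposure of human HepaRG cells (0.5% DMSO vehicle, top 100 uM, half-log dilutions). Fitting was bidirectional relative to DMSO.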
# [2] = read-out: Glutathione S-transferase M3 (GSTM3), GSTM3 (gene 2947); experiment: LTEA_HepaRG_GSTM3: Life Technologies and Expression Analysis (LTEA) Assay for Glutathione S-transferase M3 (GSTM3) using HepaRG (AID 2283501)
# Summary of the method: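 Differentiated HepaRG cells in serum-free induction medium were exposed in duplicate for 48 h to 8 half-log concentrations up to 100 uM in 0.5% DMSO. GSTM3 mRNA was measured by TaqMan qRT-PCR, normalized to ACTB/GAPDH/POLR2A, and fitted bidirectionally versus DMSO.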
# [3] = read-out: Heat shock 70 kDa protein 1 (HSPA1A), gene 3303; experiment: LTEA_HepaRG_HSPA1A: Life Technologies and Expression Analysis (LTEA) Assay for Heat shock 70 kDa protein 1 (HSPA1A) using HepaRG (AID 2283502)
# Summary of the method: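 Cells were plated and cultured for 48 h, then switched to serum-free induction medium. Chemicals were added at eight half-log concentrations up to 100 uM for 48 h. RNA was then isolated and HSPA1A measured by qRT-PCR with bidirectional curve fitting against DMSO.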
# [4] = read-out: Hypoxia-inducible factor 1-alpha (Homo sapiens) (UniProt Q16665); experiment: LTEA_HepaRG_HIF1A: Life Technologies and Expression Analysis (LTEA) Assay for Hypoxia-inducible factor 1 (HIF1A) Trancription factor using HepaRG (AID 2283503)
# Summary of the method: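 HIF1A transcript level read by qRT-PCR (ACTB, GAPDH, POLR2A normalization) after 48 h chemical exposure of HepaRG cultures. Eight half-log concentrations, top 100 uM, 0.5% DMSO vehicle, duplicates; bidirectional curve fit against DMSO baseline.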
# [5] = read-out: 3-Hydroxy-3-Methylglutaryl-CoA Synthase 2 (HMGCS2), HMGCS2 (gene 3158); experiment: LTEA_HepaRG_HMGCS2: Life Technologies and Expression Analysis (LTEA) Assay for 3-Hydroxy-3-Methylglutaryl-CoA Synthase 2 (HMGCS2) using HepaRG (AID 2283504)
# Summary of the method: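 Differentiated human HepaRG cells were exposed in duplicate for 48 h in serum-free induction medium to eight concentrations (top 100 uM, half-log steps, 0.5% DMSO). HMGCS2 mRNA was quantified by TaqMan qRT-PCR, normalised to ACTB, GAPDH and POLR2A, then fitted bidirectionally against DMSO.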
# [6] = read-out: HGF (gene 3082); experiment: LTEA_HepaRG_HGF: Life Technologies and Expression Analysis (LTEA) Assay for Hepatocyte Growth Facto (HGF) using HepaRG (AID 2283505)
# Summary of the method: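 Differentiated human HepaRG cells in serum-free induction medium were exposed in duplicate for 48 h to eight concentrations (top 100 uM, half-log steps, 0.5% DMSO). HGF mRNA was quantified by qRT-PCR, normalized to ACTB, GAPDH and POLR2A.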
# [7] = read-out: Insulin Like Growth Factor 1 (IGF1), IGF1 (gene 3479); experiment: LTEA_HepaRG_IGF1: Life Technologies and Expression Analysis (LTEA) Assay for Insulin Like Growth Factor 1 (IGF1) using HepaRG (AID 2283506)
# Summary of the method: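 Cells are thawed, plated and cultured 48 h, then exposed in duplicate to chemical (highest 100 uM, half-log steps, 0.5% DMSO) for another 48 h. Total RNA is analysed by Fluidigm qRT-PCR for IGF1 expression relative to vehicle.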
# [8] = read-out: Insulin-like growth factor-binding protein 1 (IGFBP1), IGFBP1 (gene 3484); experiment: LTEA_HepaRG_IGFBP1: Life Technologies and Expression Analysis (LTEA) Assay for Insulin-like growth factor-binding protein 1 (IGFBP1) using HepaRG (AID 2283508)
# Summary of the method: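 Differentiated human HepaRG cells in serum-free induction medium were exposed in duplicate for 48 h to eight concentrations, top 100 uM with half-log dilutions, in 0.5% DMSO. Transcript levels came from qRT-PCR normalised to ACTB, GAPDH and POLR2A, fitted bidirectionally against DMSO.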
# [9] = read-out: Interleukin 6 (IL6), IL6 (gene 3569); experiment: LTEA_HepaRG_IL6: Life Technologies and Expression Analysis (LTEA) Assay for Interleukin 6 (IL6) using HepaRG (AID 2283509)
# Summary of the method: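 qRT-PCR read-out of IL6 transcript, normalized to three housekeeping genes, after 48 h chemical exposure of HepaRG cells; 8-point half-log series, top 100 uM, 0.5% DMSO vehicle. Bidirectional curve fitting against DMSO baseline.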
# [10] = read-out: Interleukin 6 Receptor (IL6R), IL6R (gene 3570); experiment: LTEA_HepaRG_IL6R: Life Technologies and Expression Analysis (LTEA) Assay for Interleukin 6 Receptor (IL6R) using HepaRG (AID 2283510)
# Summary of the method: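 Cells were thawed, plated and cultured 48 h, then medium was changed to serum-free induction medium. Chemicals were added in duplicate (100 uM top, half-log steps, 0.5% DMSO) for 48 h. Lysates were analyzed by qRT-PCR for IL6R expression.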
# [11] = read-out: Potassium channel subfamily K member 1 (KCNK1), KCNK1 (gene 3775); experiment: LTEA_HepaRG_KCNK1: Life Technologies and Expression Analysis (LTEA) Assay for Potassium channel subfamily K member 1 (KCNK1) using HepaRG (AID 2283511)
# Summary of the method: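 HepaRG, 48 h exposure, 8-pt half-log series top 100 uM, 0.5% DMSO vehicle, duplicates. Readout: KCNK1 transcript by qRT-PCR (Fluidigm array), housekeeping-normalized; bidirectional curve fit relative to DMSO baseline.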
# [12] = read-out: JUN Transcription Factor, JUN (gene 3725); experiment: LTEA_HepaRG_JUN: Life Technologies and Expression Analysis (LTEA) Assay for JUN Transcription Factor using HepaRG (AID 2283513)
# Summary of the method: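 Read-out is JUN transcript level by TaqMan qRT-PCR, normalized to ACTB, GAPDH and POLR2A, after 48 h chemical treatment of HepaRG cells. Concentration-response spanned eight half-log points up to 100 uM in 0.5% DMSO.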
# [13] = read-out: Lipase C (LIPC), LIPC (gene 3990); experiment: LTEA_HepaRG_LIPC: Life Technologies and Expression Analysis (LTEA) Assay for Lipase C (LIPC) using HepaRG (AID 2283514)
# Summary of the method: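 HepaRG, 48 h exposure, 8-pt half-log series from 100 uM in 0.5% DMSO, duplicates. Readout: LIPC mRNA by Fluidigm qRT-PCR, housekeeping-normalized (ACTB/GAPDH/POLR2A). Gain or loss fitted bidirectionally against DMSO baseline.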
# [14] = read-out: Lipoprotein lipase (LPL), LPL (gene 4023); experiment: LTEA_HepaRG_LPL: Life Technologies and Expression Analysis (LTEA) Assay for Lipoprotein lipase (LPL) using HepaRG (AID 2283515)
# Summary of the method: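 HepaRG, 48 h exposure, 8-pt half-log dilutions from 100 uM, 0.5% DMSO vehicle, duplicates; qRT-PCR (Fluidigm array) of LPL mRNA vs housekeeping genes; bidirectional curve fit relative to DMSO baseline.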
# [15] = read-out: MicroRNA 122 (MIR122), gene 406906; experiment: LTEA_HepaRG_MIR122: Life Technologies and Expression Analysis (LTEA) Assay for MicroRNA 122 (MIR122) using HepaRG (AID 2283516); further: the transcript read is the microRNA miR-122
# Summary of the method: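 Human liver HepaRG cultures receive test chemicals for 48 h at eight half-log concentrations from 100 uM. Expression is quantified by qRT-PCR with ACTB/GAPDH/POLR2A normalization and fitted bidirectionally against 0.5% DMSO.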
# [16] = read-out: MYC, MYC (gene 4609); experiment: LTEA_HepaRG_MYC: Life Technologies and Expression Analysis (LTEA) Assay for MYC using HepaRG (AID 2283518)
# Summary of the method: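 Differentiated human HepaRG cells, plated 48 h then switched to serum-free induction medium, were exposed in duplicate for 48 h to 8-point half-log series up to 100 uM in 0.5% DMSO. MYC mRNA measured by qRT-PCR, normalized to ACTB/GAPDH/POLR2A.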
# [17] = read-out: matrix metalloproteinase-3 (MMP3), MMP3 (gene 4314); experiment: LTEA_HepaRG_MMP3: Life Technologies and Expression Analysis (LTEA) Assay for matrix metalloproteinase-3 (MMP3) using HepaRG (AID 2283519)
# Summary of the method: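 qRT-PCR read-out of MMP3 mRNA (normalised to three housekeeping genes) in HepaRG liver cells after 48 h chemical exposure; 8-point half-log series, top 100 uM, 0.5% DMSO vehicle. Bidirectional curve fitting against DMSO baseline.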
# [18] = read-out: Paternally Expressed 10 (PEG10), PEG10 (gene 23089); experiment: LTEA_HepaRG_PEG10: Life Technologies and Expression Analysis (LTEA) Assay for Paternally Expressed 10 (PEG10) using HepaRG (AID 2283520);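 further: PEG10 transcript by qRT-PCR normalised to ACTB GAPDH and POLR2A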
# Summary of the method: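 Human HepaRG cultures are dosed for 48 h across an eight-point half-log series starting at 100 uM, with 0.5% DMSO as vehicle and baseline. Gain or loss of PEG10 transcript is measured by qRT-PCR and fitted in both directions.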
# [19] = read-out: Nuclear factor NF-kappa-B p105 subunit (Homo sapiens) (UniProt P19838); experiment: LTEA_HepaRG_NFKB1: Life Technologies and Expression Analysis (LTEA) Assay for Nuclear Factor Kappa B Subunit 1 (NFKB1) using HepaRG (AID 2283521);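 further: TaqMan qRT-PCR transcript normalised to ACTB GAPDH and POLR2A housekeeping genes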
# Summary of the method: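 Differentiated human HepaRG cells in serum-free induction medium with 0.5% DMSO were exposed for 48 h to eight half-log concentrations, top 100 uM, in duplicate. NFKB1 mRNA measured by Fluidigm TaqMan qRT-PCR, normalised to ACTB, GAPDH and POLR2A; bidirectional fit versus DMSO.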
# [20] = read-out: Protein phosphatase 2A (PPP2R4), PTPA (gene 5524); experiment: LTEA_HepaRG_PPP2R4: Life Technologies and Expression Analysis (LTEA) Assay for Protein phosphatase 2A (PPP2R4) using HepaRG (AID 2283522)
# Summary of the method: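 Cells were plated, cultured 48 h, switched to serum-free induction medium, then dosed for 48 h (8 points, max 100 uM, 0.5% DMSO). RNA was isolated and PPP2R4 expression measured by TaqMan qRT-PCR.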
# Chain of Hypoxia-inducible factor 1-alpha (Homo sapiens) (Q16665 whole entry, looked up): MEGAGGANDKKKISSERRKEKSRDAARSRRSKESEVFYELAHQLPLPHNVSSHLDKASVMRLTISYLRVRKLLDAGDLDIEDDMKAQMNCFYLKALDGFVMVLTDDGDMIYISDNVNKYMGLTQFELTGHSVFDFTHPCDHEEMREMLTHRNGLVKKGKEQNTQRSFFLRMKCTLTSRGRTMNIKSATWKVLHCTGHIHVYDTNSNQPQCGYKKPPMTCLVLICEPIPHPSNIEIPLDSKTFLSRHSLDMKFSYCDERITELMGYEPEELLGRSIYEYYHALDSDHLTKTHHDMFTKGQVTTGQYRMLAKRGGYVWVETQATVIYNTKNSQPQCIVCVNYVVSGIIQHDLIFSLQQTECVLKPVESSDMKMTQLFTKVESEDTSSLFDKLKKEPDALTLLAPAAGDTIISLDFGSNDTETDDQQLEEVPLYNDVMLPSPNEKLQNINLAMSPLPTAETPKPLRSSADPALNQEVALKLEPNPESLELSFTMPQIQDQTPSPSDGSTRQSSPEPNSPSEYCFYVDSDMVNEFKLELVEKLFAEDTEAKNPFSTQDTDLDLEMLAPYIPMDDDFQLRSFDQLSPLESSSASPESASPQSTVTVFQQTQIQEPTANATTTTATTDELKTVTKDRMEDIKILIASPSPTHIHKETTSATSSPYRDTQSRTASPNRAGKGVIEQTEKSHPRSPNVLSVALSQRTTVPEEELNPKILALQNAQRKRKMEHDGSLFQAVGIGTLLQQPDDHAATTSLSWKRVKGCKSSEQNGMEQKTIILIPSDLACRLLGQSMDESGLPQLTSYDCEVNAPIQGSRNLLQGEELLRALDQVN
# Chain of Nuclear factor NF-kappa-B p105 subunit (Homo sapiens) (P19838 whole entry, looked up): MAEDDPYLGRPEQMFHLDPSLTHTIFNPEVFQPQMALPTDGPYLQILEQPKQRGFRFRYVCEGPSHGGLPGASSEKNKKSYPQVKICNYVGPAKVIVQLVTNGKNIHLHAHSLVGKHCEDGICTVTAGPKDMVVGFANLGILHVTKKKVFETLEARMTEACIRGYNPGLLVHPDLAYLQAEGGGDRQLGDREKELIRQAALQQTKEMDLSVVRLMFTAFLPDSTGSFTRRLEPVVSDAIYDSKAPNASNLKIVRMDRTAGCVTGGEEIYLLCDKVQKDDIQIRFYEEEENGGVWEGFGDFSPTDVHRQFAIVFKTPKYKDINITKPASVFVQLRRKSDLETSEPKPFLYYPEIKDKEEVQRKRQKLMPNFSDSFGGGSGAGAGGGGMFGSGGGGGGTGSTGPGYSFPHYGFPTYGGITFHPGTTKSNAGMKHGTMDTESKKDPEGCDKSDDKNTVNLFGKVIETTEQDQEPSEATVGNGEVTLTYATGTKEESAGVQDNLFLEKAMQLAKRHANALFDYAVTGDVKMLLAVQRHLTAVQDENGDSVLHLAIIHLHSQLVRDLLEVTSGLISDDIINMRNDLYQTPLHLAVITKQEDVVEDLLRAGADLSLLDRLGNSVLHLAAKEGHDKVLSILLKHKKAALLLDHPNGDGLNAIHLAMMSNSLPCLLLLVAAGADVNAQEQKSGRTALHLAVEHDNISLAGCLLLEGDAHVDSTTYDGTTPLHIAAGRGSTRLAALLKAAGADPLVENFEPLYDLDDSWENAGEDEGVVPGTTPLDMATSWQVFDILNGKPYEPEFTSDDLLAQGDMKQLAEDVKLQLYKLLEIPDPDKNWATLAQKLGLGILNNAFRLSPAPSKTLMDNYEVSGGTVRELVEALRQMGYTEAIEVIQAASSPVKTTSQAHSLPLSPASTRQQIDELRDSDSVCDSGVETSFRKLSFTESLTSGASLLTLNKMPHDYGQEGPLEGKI
compound,measurement,setting,value
COc1cc(-c2ccc(N)c(OC)c2)ccc1N,AC50,[1],50 µM (active)
same,outcome,[1],inactive
same,outcome,[2],inactive
same,AC50,[3],75 µM (active)
same,outcome,[3],inactive
same,outcome,[4],inactive
same,AC50,[5],42.7 µM (active)
same,outcome,[5],inactive
same,outcome,[6],inactive
same,AC50,[7],39.4 µM (active) and 34.4 µM (active)
same,AC50,[8],86.9 µM (active)
same,outcome,[8],inactive
same,AC50,[9],13 µM (active)
same,outcome,[9],inactive
same,outcome,[10],inactive
same,outcome,[11],inactive
same,AC50,[12],50 µM (active)
same,outcome,[12],inactive
same,AC50,[13],50 µM (active)
same,outcome,[13],inactive
same,outcome,[14],inactive
same,AC50,[15],79.7 µM (active)
same,outcome,[15],inactive
same,AC50,[16],50 µM (active)
same,outcome,[16],inactive
same,AC50,[17],39.3 µM (active) and 2.3 µM (active)
same,AC50,[18],50 µM (active)
same,outcome,[19],inactive
same,outcome,[20],inactive
